Inconclusive results are not listed. The source made the active and inactive calls. Unless noted, the call rests on the fitted dose curve; in most records, active means well fitted curve in the direction sought with a large enough effect in the repeat runs; inconclusive means weak or mixed curves; inactive means no such curve, though single readings can be large; an effect the other way counts as inactive or inconclusive.
Legend:
[1] = A CellTox Green Cytotoxicity Assay to monitor cytotoxicity in HepG2 cells - 8 hour (AID 1224890); further: nearly all actives have a fitted effect of over 45% in size
Outline: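 Continuous culture of HepG2 cells with a membrane-impermeant DNA dye; rising fluorescence marks dead cells. Compound exposure lasted up to 40 h at 37 C, with reads every 8 h from 0 h.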

[2] = qHTS assay to identify small molecule antagonists of the estrogen receptor alpha (ER-alpha) signaling pathway using the BG1 cell line in the presence of 0.1 nM 17-beta-estradiol - cell viability counter screen (AID 1259241); further: nearly all actives have a fitted effect of over 40% in size
Outline: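 Cells were plated and left 24 hr, compounds in DMSO were pinned in, 17beta-estradiol was added to 0.1 nM final, and after 22 hr CellTiter-Fluor reagent was added for 30 min before fluorescence was read.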

[3] = qHTS assay to identify small molecule antagonists of the androgen receptor (AR) signaling pathway using the MDA cell line in the presence of 0.5 nM R1881 - cell viability counter screen (AID 1259242); further: nearly all actives have a fitted effect of over 45% in size
Outline: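 Fluorescence from CellTiter-Fluor, which reports protease activity of live cells, was read 30 min after reagent addition to MDA-kb2 cells that had been incubated 16 hr with compound and 0.5 nM R1881.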

[4] = biological target: Estrogen receptor (Homo sapiens) (UniProt P03372); experiment: qHTS assay to identify small molecule antagonists of the estrogen receptor alpha (ER-alpha) signaling pathway using the BG1 cell line in the presence of 0.1 nM 17-beta-estradiol (AID 1259244); further: nearly all actives have a fitted effect of over 50% in size
Outline: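 Quantitative high-throughput screen in VM7Luc4E2 cells: compound plus 0.1 nM E2 (final), 22 h, 37C, 5% CO2; ONE-Glo added, 30 min room temperature, luminescence measured.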

[5] = qHTS assay to identify small molecule HDAC inhibitors (AID 1259364); further: top concentration of the series differs between compounds; nearly all actives have a fitted effect of over 45% in size
Outline: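 Endogenous HDAC class I/II activity was measured in wild-type HCT-116 cells by HDAC-Glo luminescence after 2 h compound treatment.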

[6] = qHTS assay to identify small molecule HDAC inhibitors - cell viability counter screen (AID 1259365); further: series mostly up to about 92 µM; nearly all actives have a fitted effect of over 50% in size
Outline: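 Counter screen in wild-type HCT-116 cells: compounds dissolved in DMSO are pin-transferred onto overnight-plated cells and left 2hr at 37C. ATP-based CellTiter-Glo luminescence then measures viable cells.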

[7] = qHTS assay to identify small molecule agonists of the sonic hedgehog signaling (Shh) pathway - cell viability counter screen (AID 1259366); further: nearly all actives have a fitted effect of over 50% in size
Outline: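 Cells are plated at 2,000 per well and left 4hr at 37C, 5% CO2 before compound addition. After 23hr of treatment, CellTiter-Fluor reagent is added for 1hr at 37C and fluorescence is measured.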

[8] = qHTS assay to identify small molecule antagonists of the sonic hedgehog signaling (Shh) pathway - cell viability counter screen (AID 1259367); further: nearly all actives have a fitted effect of over 55% in size
Outline: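 NIH/3T3-derived Gli1-Luc reporter cells (2,000 per well) rested 4 hr at 37 C, then received DMSO compounds plus conditioned medium. After 23 hr of treatment, CellTiter-Fluor was added for 1 hr at 37C and fluorescence read.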

[9] = qHTS assay to identify small molecule phospholipidosis (PLD) inducers (AID 1259344; active means well fitted curve in the direction sought with a large enough effect; an effect the other way counts as inactive or inconclusive)
Outline: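 HepG2 cells on collagen I, attached 4 h at 37 C, were co-treated with compound and LipidTOX Red dye for 24 h at 37 C, then fixed with paraformaldehyde plus Hoechst 33342 and imaged by high-content microscopy for phospholipid accumulation.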
On the % scale 0 is the no-effect control and ±100 the full control effect.

Sequence of Estrogen receptor (Homo sapiens) (P03372 whole entry, looked up): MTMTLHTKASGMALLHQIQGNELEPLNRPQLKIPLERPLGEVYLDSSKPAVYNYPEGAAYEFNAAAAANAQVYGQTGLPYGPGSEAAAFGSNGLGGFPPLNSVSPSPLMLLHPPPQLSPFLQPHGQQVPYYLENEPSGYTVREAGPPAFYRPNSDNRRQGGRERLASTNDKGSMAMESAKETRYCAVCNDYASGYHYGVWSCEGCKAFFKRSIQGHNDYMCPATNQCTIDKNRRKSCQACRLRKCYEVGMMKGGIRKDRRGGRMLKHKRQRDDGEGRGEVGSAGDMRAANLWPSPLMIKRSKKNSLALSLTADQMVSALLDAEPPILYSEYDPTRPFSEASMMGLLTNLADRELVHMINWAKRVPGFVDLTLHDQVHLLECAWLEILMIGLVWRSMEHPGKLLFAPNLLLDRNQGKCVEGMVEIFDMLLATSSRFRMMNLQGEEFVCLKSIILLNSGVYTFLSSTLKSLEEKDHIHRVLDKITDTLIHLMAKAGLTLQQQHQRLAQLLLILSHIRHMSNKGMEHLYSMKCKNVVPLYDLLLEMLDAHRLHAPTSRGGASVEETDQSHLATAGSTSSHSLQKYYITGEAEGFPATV

O=C(O)CCCl
inactive: Potency [1] | outcome [2] | Potency [3] | outcome [4] | Potency [5] | outcome [6] | Potency [7] | Potency [8]

CCOC(=O)C(=O)OCC
inactive: Potency [1] | outcome [2] | Potency [3] | outcome [4] | Potency [5] | outcome [6] | Potency [7] | Potency [8]

CC(C(=O)O)c1ccc(CC2CCCC2=O)cc1 (stereo not drawn)
inactive: Potency [1] | outcome [2] | Potency [3] | outcome [4] | Potency [9] | outcome [6] | Potency [7] | Potency [8]

O=C[C@H](O)[C@@H](O)[C@H](O)[C@H](O)CO
inactive: Potency [1] | outcome [2] | Potency [3] | outcome [4] | PLD induction [9] -4.07% [at 7.66 µM] | outcome [6] | Potency [7] | Potency [8]

NC(CSCC(=O)O)C(=O)O (stereo not drawn)
inactive: Potency [1] | outcome [2] | Potency [3] | outcome [4] | Potency [9] | Potency [5] | outcome [6] | Potency [8]

CCOC(=O)Nc1ccc(NCc2ccc(F)cc2)nc1N
inactive: Potency [1] | outcome [2] | Potency [3] | outcome [4] | Potency [9] | Potency [5] | outcome [6] | Potency [7] | Potency [8]

CN1C(=O)N(C)C(O)C1O (stereo not drawn)
inactive: Potency [1] | outcome [2] | Potency [3] | outcome [4] | Potency [5] | outcome [6] | Potency [7] | Potency [8]

Cc1ccc(=O)n(-c2ccccc2)c1
inactive: Potency [1] | outcome [2] | Potency [3] | outcome [4] | Potency [9] | outcome [6] | Potency [7] | Potency [8]

Nc1c[n+](N2CCOCC2)no1
inactive: Potency [1] | outcome [2] | Potency [3] | outcome [4] | Potency [9] | Potency [5] | outcome [6] | Potency [7] | Potency [8]

CN1CCC(=C2c3ccccc3CC(=O)c3sccc32)CC1
inactive: Potency [1] | outcome [2] | Potency [3] | outcome [4] | Potency [5] | outcome [6] | Potency [7] | Potency [8]

CCCCC(CC)COC(=O)c1ccccc1O (stereo not drawn)
inactive: Potency [1] | outcome [2] | Potency [3] | outcome [4] | Potency [9] | Potency [5] | outcome [6] | Potency [7] | Potency [8]

c1ccc(CC2=NCCN2)cc1
inactive: Potency [1] | outcome [2] | Potency [3] | outcome [4] | Potency [9] | Potency [5] | outcome [6] | Potency [7] | Potency [8]

CC(C)(C)c1nnc(NS(=O)(=O)c2ccccc2)s1
inactive: Potency [1] | outcome [2] | Potency [3] | outcome [4] | Potency [9] | Potency [5] | outcome [6] | Potency [8]

Cn1cc(S(C)=O)c(=O)c2ccc(F)cc21 (stereo not drawn)
inactive: Potency [1] | outcome [2] | Potency [3] | outcome [4] | Potency [9] | Potency [5] | outcome [6] | Potency [7] | Potency [8]

COCCCOCCCOC
inactive: Potency [1] | outcome [2] | Potency [3] | outcome [4] | Potency [5] | outcome [6] | Potency [7] | Potency [8]

CCOC(=O)c1cccc(N)c1
inactive: Potency [1] | outcome [2] | Potency [3] | outcome [4] | Potency [9] | Potency [5] | outcome [6] | Potency [8]

COc1cc(C(=O)N2CCCCCCC2)cc(OC)c1OC
inactive: Potency [1] | outcome [2] | Potency [3] | outcome [4] | Potency [9] | outcome [6] | Potency [7] | Potency [8]

COc1ccccc1OCC(O)CN1CCN(CC(=O)Nc2c(C)cccc2C)CC1 (stereo not drawn)
inactive: Potency [1] | outcome [2] | Potency [3] | outcome [4] | Potency [9] | Potency [5] | outcome [6] | Potency [7] | Potency [8]

CCO[Si](CCC1CCC2OC2C1)(OCC)OCC (stereo not drawn)
inactive: Potency [1] | outcome [2] | Potency [3] | outcome [4] | Potency [5] | outcome [6] | Potency [7] | Potency [8]

Nc1c2c(nc3ccccc13)CCCC2O (stereo not drawn)
inactive: Potency [1] | outcome [2] | Potency [3] | outcome [4] | Potency [9] | Potency [5] | outcome [6] | Potency [8]

C[C@@H]1CCN(C(=O)[C@H](CCCN=C(N)N)NS(=O)(=O)c2cccc3c2NC[C@H](C)C3)[C@@H](C(=O)O)C1
inactive: Potency [1] | outcome [2] | Potency [3] | outcome [4] | Potency [9] | outcome [6] | Potency [7] | Potency [8]

NS(=O)(=O)c1cc(C(=O)O)cc(N2CCCC2)c1Oc1ccccc1
inactive: Potency [1] | outcome [2] | Potency [3] | outcome [4] | Potency [9] | Potency [5] | outcome [6] | Potency [7] | Potency [8]

COc1c(N2C[C@@H]3CCCN[C@@H]3C2)c(F)cc2c(=O)c(C(=O)O)cn(C3CC3)c12
inactive: Potency [1] | outcome [2] | Potency [3] | outcome [4] | Potency [9] | Potency [5] | outcome [6] | Potency [8]

Cc1[nH]c(=O)c(C#N)cc1-c1ccc2nccn2c1
inactive: Potency [1] | outcome [2] | Potency [3] | Potency [9] | Potency [5] | outcome [6] | Potency [7] | Potency [8]

C=COCC1CCC(CO)CC1 (stereo not drawn)
inactive: Potency [1] | outcome [2] | Potency [3] | outcome [4] | outcome [6] | Potency [7] | Potency [8]

OC(CCN1CCCCC1)(c1ccccc1)C1CC2C=CC1C2 (stereo not drawn)
inactive: Potency [1] | outcome [2] | Potency [3] | outcome [4] | Potency [5] | outcome [6] | Potency [8]

C=CCS(=O)(=O)O
inactive: Potency [1] | outcome [2] | Potency [3] | outcome [4] | Potency [5] | outcome [6] | Potency [7] | Potency [8]

CCCCCCCCCCCCCC=O
inactive: cytotoxicity increase [1] 5.89% [at 6.97 µM] | activity change, negative = cytotoxicity [2] 4.83% [at 8.39 µM] | viability change, negative = cytotoxic [3] -0.255% [at 8.39 µM] | activity change, negative = inhibition [4] 5.09% [at 8.39 µM] | activity change, negative = inhibition [5] -0.0684% [at 8.39 µM] | activity change, negative = cytotoxicity [6] 1.26% [at 8.39 µM] | viability change, negative = cytotoxic [8] 0.0972% [at 8.39 µM]

COC(=O)c1ccc(C)cc1C1=NC(C)(C(C)C)C(=O)N1 (stereo not drawn)
inactive: Potency [1] | outcome [2] | Potency [3] | Potency [5] | outcome [6] | Potency [7] | Potency [8]

CC(C)NCCCC1(C(N)=O)c2ccccc2-c2ccccc21
inactive: Potency [1] | outcome [2] | Potency [3] | outcome [4] | Potency [5] | outcome [6] | Potency [8]

C[N+](C)(C)CC(O)CC(=O)[O-] (stereo not drawn)
inactive: Potency [1] | outcome [2] | Potency [3] | Potency [9] | Potency [5] | outcome [6] | Potency [7] | Potency [8]

CC/C=C\CC/C=C/C(OCC)OCC
inactive: Potency [1] | outcome [2] | Potency [3] | outcome [6] | Potency [7] | Potency [8]

CCCN1CCCC[C@H]1C(=O)Nc1c(C)cccc1C
inactive: Potency [1] | outcome [2] | Potency [3] | Potency [9] | outcome [6] | Potency [8]

CCCN(CCC)CCc1cccc2c1CC(=O)N2
inactive: Potency [1] | outcome [2] | Potency [3] | Potency [9] | Potency [5] | outcome [6] | Potency [7] | Potency [8]

CC(C)NCC(O)c1ccc(NS(C)(=O)=O)cc1 (stereo not drawn)
inactive: Potency [1] | outcome [2] | Potency [3] | Potency [9] | Potency [5] | outcome [6] | Potency [7] | Potency [8]

Source: PubChem BioAssay (Tox21)
